# Assay results: PubChem BioAssay AID1619 (SRMLSC, 2009)
# The whole screen tested about 220,000 compounds, of which about 830 (0.38%) were called active. A selection follows. Results with a measured potency or affinity are listed apart. Values without a mark were called inactive.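 The calls were made as follows: active = compound inhibiting the enzyme by more than half at any dose during confirmatory dose-response retesting; inconclusive = strong single-dose inhibitors picked by rank but not retested; inactive = the rest.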
# Molecular target: Leucine aminopeptidase (Plasmodium falciparum (isolate 3D7)) (UniProt Q8IL11)
# Sequence (Q8IL11 whole entry, looked up): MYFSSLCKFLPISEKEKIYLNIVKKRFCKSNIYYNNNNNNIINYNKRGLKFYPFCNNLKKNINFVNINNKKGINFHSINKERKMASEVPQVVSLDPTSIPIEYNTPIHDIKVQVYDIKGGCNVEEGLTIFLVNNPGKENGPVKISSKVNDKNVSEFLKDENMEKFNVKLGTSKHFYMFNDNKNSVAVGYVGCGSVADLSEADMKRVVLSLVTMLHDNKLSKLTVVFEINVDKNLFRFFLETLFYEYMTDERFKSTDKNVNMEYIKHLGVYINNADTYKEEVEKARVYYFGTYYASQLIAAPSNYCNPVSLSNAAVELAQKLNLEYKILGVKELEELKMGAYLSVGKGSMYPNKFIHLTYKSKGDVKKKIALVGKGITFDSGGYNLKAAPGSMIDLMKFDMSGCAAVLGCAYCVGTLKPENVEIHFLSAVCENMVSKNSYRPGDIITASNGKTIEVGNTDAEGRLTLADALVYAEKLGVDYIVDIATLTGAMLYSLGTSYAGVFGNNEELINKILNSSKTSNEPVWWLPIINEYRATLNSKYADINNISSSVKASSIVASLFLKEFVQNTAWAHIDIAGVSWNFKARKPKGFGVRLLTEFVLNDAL
# Test: P. falciparum M17LAP inhibitors, primary screen, biochemical, fluorogenic H-Leu-NHMec substrate, 1536-well (AID 1619);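 also: plate controls were full reaction with DMSO carrier for no effect and no enzyme background for full effect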
# Details: recombinant M17LAP, H-Leu-NHMec fluorogenic kinetic assay; at 30 µM; active compounds read high
row,SMILES,inhibition [%]
1,Cc1ccc(NNC(=O)c2ccc(Cl)cc2)nn1,17.4
2,COc1cc(/C=N/Nc2ccc(C(=O)O)cc2)ccc1O,22.3
3,COc1ccc(/C=N/Nc2ccc(C(=O)O)cc2)cc1OC,25.7
4,CCOc1ccc(OCC)c(NC(=O)C2CCCN(S(=O)(=O)c3c(C)noc3C)C2)c1 (centres undefined),3.89
5,COc1ccc(OC)c(N/C=C2/CCCCC2=O)c1,5.47
6,CC(=O)COc1ncn(-c2ccccc2)n1,42.4
7,NC(=O)COc1ncn(-c2ccccc2)n1,1.05
8,CCCCC(=O)Nc1nnc(-c2ccc(OC)cc2)s1,4.4
9,O=C(CN1C(=O)NC2(CCCC2)C1=O)OCc1cc(=O)n2cc(Br)ccc2n1,-0.9
10,O=C1CCCCN1CCc1c[nH]c2ccccc12,15.4
11,COc1ccc(N2CCN(c3n[nH]c(N)n3)CC2)cc1,0.79
12,COc1ccc(-n2nc3c(N)n[nH]c3cc2=O)cc1,-0.44
13,O=C(CC12CC3CC(CC(C3)C1)C2)NC(=S)NCc1ccccc1,-4.21
14,Cc1cccnc1CN1CCN(C(=O)c2cc(COc3ccc4ncccc4c3)on2)CC1,0.97
15,Cc1ccccc1NC(=O)c1cnc2ccccn2c1=O,2.31
16,O=C(Nc1cccc(C(F)(F)F)c1)c1cccnc1,-1.75
17,Cn1ncc(N)c1C(=O)Nc1cccc(C(F)(F)F)c1,1.2
18,CSc1nc2nc3c(cc2c(=O)n1-c1ccc(C)cc1)COC(C)(C)C3,3.67
19,CCc1ccc(CN(C)C(=O)CCc2nnc(Cc3cccc(C)c3)o2)nc1,-6.64
20,Cc1cccc(C)c1NC(=O)CSCC(=O)O,4.91
21,Cc1cccc(C)c1NC(=O)CSCCO,0.75
22,CCOC(=O)CSc1nc(-c2ccccc2)nc2ccc(C)cc12,2.78
23,CC1CN(c2nc(-c3ccccc3)nc3ccccc23)CC(C)O1 (centres undefined),4.44
24,Cc1ccc(/C=c2\sc3nc(-c4ccco4)nn3c2=O)o1,42.2
25,Cc1ccc(/C=c2\sc3nc(-c4cccs4)nn3c2=O)o1,79.6

row,SMILES,inhibition [%]
1,CCN(CC)c1ccc(/C=c2\sc3nnc(-c4ccccc4Cl)n3c2=O)cc1,1.48
2,CCN(CC)c1ccc(/C=c2/sc3nnc(-c4ccccc4C)n3c2=O)cc1,9.78
3,CCc1ccc(NC(=O)C(C)Nc2ccc(S(=O)(=O)NC(C)=O)cc2)cc1 (centres undefined),3.98
4,O=[N+]([O-])c1cccc(-c2nnn(C34CC5CC(CC(C5)C3)C4)n2)c1,-10.4
5,COc1ccc(N(CC(=O)Nc2ccc3c(c2)OCO3)S(=O)(=O)c2ccc(C)cc2)cc1OC,-12.9
6,COc1ccc(C(=O)CC2OC(=O)c3c2ccc(OC)c3OC)cc1 (centres undefined),9.31
7,COc1ccc2c(c1OC)C(=O)OC2CC(=O)c1ccc(O)cc1 (centres undefined),14.4
8,CC(C)n1cc(/C=C2\NC(=O)N(c3cccc(Cl)c3)C2=O)c2ccccc21,-7.4
9,O=C(O)Cn1cc(/C=C2\SC(=O)N(c3ccccc3)C2=O)c2ccccc21,15
10,CCOc1ccc(Nc2cc(=O)oc3ccccc23)cc1,4.7
11,Cc1cccc(N2CCN(S(=O)(=O)c3ccc4c(c3)CCN4C(=O)CCC(=O)O)CC2C)c1 (centres undefined),-2.93
12,CCN(CC)C(=O)CSc1nnnn1-c1ccc(F)c(Cl)c1,-1.03
13,Cc1ccc(NC(N)=S)cc1,18.7
14,CNC(=S)Nc1ccc(C)cc1,3.68
15,O=C(CN1C(=O)C2C3C=CC(C3)C2C1=O)Nc1ccc2nccnc2c1 (centres undefined),1.82
16,Cc1cc(C=C2C(=O)c3ccccc3C2=O)c(C)n1-c1ccc(C(=O)O)cc1,18.3
17,Cc1cc(C=C2C(=O)c3ccccc3C2=O)c(C)n1-c1ccccc1,-3.81
18,Cn1c(=O)cc(OCCCC(=O)NCCC2=CCCCC2)c2ccccc21,-10.7
19,C=CCn1cccc(C(=O)Nc2ccc(OC)cc2OC)c1=O,21.4
20,COC(=O)COc1cccc2c(=O)n(CC(=O)N3CCCCC3)ccc12,12.9
21,COc1cccc2c(=O)n(CC(=O)N3CCCCC3)ccc12,33.4
22,COC(=O)COc1cccc2c(=O)n(CC(=O)N3CCC(C)CC3)ccc12,-7.98
23,CCOC(=O)COc1cccc2c(=O)n(CC(=O)N3CCC(C)CC3)ccc12,3.95
24,COc1ccccc1/C=C(\NC(=O)c1ccc(OC)c(OC)c1)C(=O)Nc1cccc([N+](=O)[O-])c1,-33.9
